Assay outcomes from PubChem.
This is a sample that favours compounds with a hit; in the whole collection about 3.5% have one here.
GPR151 activ: activators of human GPR151; PathHunter beta-arrestin GPR151 cells, luminescence; activation, % at 11.2 µM; 1% of 650,000 active; in the data active means activation above about 4.9%;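 further: 0% = median of compound wells and 100% = cells with positive control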
Target sequence (Q8TDV0 whole entry, looked up): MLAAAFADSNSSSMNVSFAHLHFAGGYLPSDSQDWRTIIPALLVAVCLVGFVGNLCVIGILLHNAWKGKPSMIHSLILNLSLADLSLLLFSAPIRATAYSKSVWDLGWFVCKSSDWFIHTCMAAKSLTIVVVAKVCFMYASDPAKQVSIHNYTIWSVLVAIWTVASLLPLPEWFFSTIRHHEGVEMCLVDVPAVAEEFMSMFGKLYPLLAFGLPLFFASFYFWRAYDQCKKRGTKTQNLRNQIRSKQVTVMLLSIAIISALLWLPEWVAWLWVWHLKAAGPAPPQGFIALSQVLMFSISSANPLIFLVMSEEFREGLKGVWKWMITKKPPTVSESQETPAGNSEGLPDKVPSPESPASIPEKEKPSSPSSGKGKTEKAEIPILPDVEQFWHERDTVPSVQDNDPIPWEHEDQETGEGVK
FBW7 activator: activators of human E3 ligase FBW7; normalized activity (activation), % at 26.1 µM; AID 1259310; Q969H0; 0.13% of 650,000 active; AlphaScreen FBW7–phospho-cyclin E peptide binding, activator screen; in the data active means normalized activity above about 1.9%;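 further: purified mutant Fbw7 with reduced substrate affinity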
MITF primary: human MITF inhibition, primary screen | O75030 | AlphaScreen MITF homodimerization, bead proximity signal | inhibition, % at 2.6 µM | 0.91% of 650,000 active; in the data active means inhibition above about 50%;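 further: 0% = vehicle wells with protein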
TEAD-YAP block: TEAD-YAP interaction inhibition. AID 1259422. HEK-TIYL cells, TEAD-Gal4/YAP UAS-luciferase luminescence. 1.4% of 640,000 active. inhibition, % at 9.12 µM; in the data active means inhibition above about 32%;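 further: 0% = median of test compound wells and 100% = reference inhibitor wells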
MITF inh conf: confirmation of human MITF inhibitors; 16% of 4,700 active; shares compounds with MITF primary; inhibition, % at 2.6 µM; AlphaScreen MITF homodimerization, biotin/His-MITF beads; AID 1259372;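 active means inhibition above a cutoff derived from the DMSO control wells, cut at about 28% in these data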;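 further: 0% = MITF dimer wells with DMSO only; inhibitors lower the bead chemiluminescence by keeping MITF from dimerizing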
AS interf DR: AlphaScreen optical interference, dose response counter-screen; shares compounds with MITF primary; AlphaScreen optical interference counterscreen, cell-free; IC50, µM; 6% of 480 active; call rule not given here
AlphaScreen intf2: optically interferes with AlphaScreen signal; shares compounds with MITF primary; LysRS AlphaScreen counterscreen, signal interference, triplicate; inhibition, % at 2.6 µM; 7.6% of 4,700 active; AID 1259376;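 active means inhibition above a cutoff derived from the DMSO control wells, cut at about 30% in these data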
* hit, by the source's call.

How did O=C(NCc1ccccn1)C1CCN(S(=O)(=O)N2CCC3(CC2)OCCO3)CC1 do in these assays?
GPR151 activ: 1; FBW7 activator: 0; MITF primary: 52*; TEAD-YAP block: 1; MITF inh conf: 17; AlphaScreen intf2: 14

Results for O=C(CNC1CCCC1)Nc1ccc(CN2CCCCC2)cc1 ?
GPR151 activ: 1; FBW7 activator: 0; MITF primary: 65*; TEAD-YAP block: -6; MITF inh conf: 3; AlphaScreen intf2: 16

Results for O=c1[nH]c2ccccc2nc1/C=C(\O)C(F)F ?
GPR151 activ: 0; FBW7 activator: 0; MITF primary: 14; TEAD-YAP block: 4

What do the screens show for `O=C(c1csc(Nc2cccc3ccccc23)n1)N1CCCC1`?
GPR151 activ: -1; FBW7 activator: 1; MITF primary: 77*; TEAD-YAP block: 8; MITF inh conf: -5; AlphaScreen intf2: 13

Results for CC1CCCC(N2CCN(Cc3cccc([N+](=O)[O-])c3)CC2)C1 (centres undefined) ?
GPR151 activ: -1; FBW7 activator: 0; MITF primary: 75*; TEAD-YAP block: -1; MITF inh conf: 6; AlphaScreen intf2: -4

How did NCCNCCOCCOc1cccc(Cl)c1Cl do in these assays?
GPR151 activ: -1; FBW7 activator: 0; MITF primary: 51*; TEAD-YAP block: 1; MITF inh conf: 10; AlphaScreen intf2: 22

What do the screens show for `O=C(C1CCCN(C2CCN(Cc3ccccc3)CC2)C1)N1CCN(c2ccccc2)CC1` (centres undefined)?
GPR151 activ: -1; FBW7 activator: 0; MITF primary: 73*; TEAD-YAP block: 14; MITF inh conf: 6; AlphaScreen intf2: 17

Results for O=C(Nc1cccc(Cl)c1)c1ccc(F)c(S(=O)(=O)NCCc2ccccc2)c1 ?
GPR151 activ: -2; FBW7 activator: 0; MITF primary: 13; TEAD-YAP block: 7

What do the screens show for `CCCCC(CCCC)(Nc1ccc(F)c(F)c1)C(=O)NNc1ccccc1`?
GPR151 activ: -1; FBW7 activator: 0; MITF primary: 61*; TEAD-YAP block: 3; MITF inh conf: -3; AlphaScreen intf2: 0

Results for COc1ccc(S(=O)(=O)N2CCC(N3CCN(Cc4ccccc4)CC3)CC2)cc1 ?
GPR151 activ: 0; FBW7 activator: 0; MITF primary: 78*; TEAD-YAP block: 7; MITF inh conf: -2; AlphaScreen intf2: 0

How did CN(Cc1ccccc1)S(=O)(=O)c1ccc(NC(=O)/C=C/c2ccc(F)cc2)cc1 do in these assays?
GPR151 activ: -1; FBW7 activator: 0; MITF primary: -6; TEAD-YAP block: 3

What do the screens show for `COC(=O)CCCC[C@H]1SC[C@H]2NC(=O)N[C@]21O`?
GPR151 activ: 1; FBW7 activator: -1; MITF primary: 84*; TEAD-YAP block: -2; MITF inh conf: 107*; AlphaScreen intf2: 92*

What do the screens show for `Cc1ccc(C)c(Oc2coc3cc(OCc4ccccc4)ccc3c2=O)c1`?
GPR151 activ: 0; FBW7 activator: 0; MITF primary: 2; TEAD-YAP block: 0

How did O=C(CN1CCN(C2CCCCC2)CC1)Nc1ccc(C(=O)N2CCOCC2)cc1 do in these assays?
GPR151 activ: -1; FBW7 activator: 1; MITF primary: 56*; TEAD-YAP block: -1; MITF inh conf: 10; AlphaScreen intf2: 13

What do the screens show for `COCCn1nnnc1CN1CCSCC1`?
GPR151 activ: 2; FBW7 activator: 1; MITF primary: 56*; TEAD-YAP block: 14; MITF inh conf: 7; AlphaScreen intf2: 11

How did O=C(c1ccc2c(c1)OCO2)N1CCCCCC1 do in these assays?
GPR151 activ: 1; FBW7 activator: 0; MITF primary: 16; TEAD-YAP block: -1

What do the screens show for `O=C(O)C1(c2ccccc2)CCN(S(=O)(=O)c2ccccc2)CC1`?
GPR151 activ: -1; FBW7 activator: 0; MITF primary: 16; TEAD-YAP block: -2

Results for Cc1ccc(C2NS(=O)(=O)N=C2N)cc1 (centres undefined) ?
GPR151 activ: 1; FBW7 activator: 0; MITF primary: 52*; TEAD-YAP block: 5; MITF inh conf: 10; AlphaScreen intf2: 15

How did CCCCN(CC)CCCNC(=O)Cn1ncc2c1-c1cc(C)ccc1OC2 do in these assays?
GPR151 activ: 0; FBW7 activator: 0; MITF primary: 4; TEAD-YAP block: 2
